Assay outcomes from PubChem BioAssay.
Sfp PPTase inh: qHTS Assay for Inhibitors of Bacillus subtilis Sfp phosphopantetheinyl transferase (PPTase) | 4'-phosphopantetheinyl transferase ffp (Bacillus subtilis), Q9F4F7 | Biochemical Sfp PPTase activity, qHTS | Potency, µM, for the others: largest response in the series, negative = inhibition, most hits filed as inhibitors | 3.5% of 310,000 active;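 further: the enzyme is Sfp with the accession as filed and its product quenches rhodamine fluorescence; potency means the concentration at half of the fitted maximal effect; 0% = enzyme reaction without inhibitor and -100% = no enzyme wells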
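Sfp 15 nM + cpd, 15 min RT; start w/ rhodamine-CoA 5 uM, BHQ-2-YbbR 12.5 uM (final); 50 mM Hepes pH 7.6, 10 mM MgCl2, 0.01% NP-40, 0.01% BSA; read 525/598 nm at 0 and 30 min.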
PLK1 PBD inh: qHTS for Inhibitors of PLK1-PDB (polo-like kinase 1 - polo-box domain): Primary Screen; 2.8% of 360,000 active; AID 720504, 2013; Plk1 PBD binding of FITC phosphopeptide, fluorescence polarization; Potency, µM, for the others: max response, negative = inhibition, usual class: inhibitors; Serine/threonine-protein kinase PLK1 (Homo sapiens), P53350; further: potency means the concentration at half of the fitted maximal effect; series mostly up to about 57 µM; nearly all actives have a fitted effect of over 65% in size
VDR inhibitor: Inhibitors of the vitamin D receptor (VDR): qHTS; VDR-SRC2-3 peptide fluorescence polarization, 2 h; Potency, µM, for the others: max response, negative = inhibition, actives largely listed as inhibitors; 0.93% of 400,000 active; AID 504847, 2011; further: potency means the concentration at half of the fitted maximal effect
Target sequence (P11473 whole entry, looked up): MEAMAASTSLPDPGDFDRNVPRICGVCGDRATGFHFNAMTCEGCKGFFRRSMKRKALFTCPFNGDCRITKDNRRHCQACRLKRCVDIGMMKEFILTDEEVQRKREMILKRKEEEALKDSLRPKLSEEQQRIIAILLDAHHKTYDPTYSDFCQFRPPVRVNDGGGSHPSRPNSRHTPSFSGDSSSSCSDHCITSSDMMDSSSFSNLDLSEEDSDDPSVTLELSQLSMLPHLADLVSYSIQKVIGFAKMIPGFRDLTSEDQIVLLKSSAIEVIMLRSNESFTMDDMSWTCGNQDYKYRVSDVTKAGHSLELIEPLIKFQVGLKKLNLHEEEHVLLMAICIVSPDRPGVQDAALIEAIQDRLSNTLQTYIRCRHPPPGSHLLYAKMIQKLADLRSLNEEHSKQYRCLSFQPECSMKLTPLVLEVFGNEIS
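Fluorescence polarization assay measuring small-molecule disruption of VDR binding to the coregulator peptide SRC2-3. Compounds were pin-transferred (23 nl) into the reagent mix and incubated 2 h at room temperature before reading.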
G9a inh: qHTS Assay for Inhibitors of Histone Lysine Methyltransferase G9a; AID 504332, 2011; Histone-lysine N-methyltransferase EHMT2 (Homo sapiens), Q96KQ7; 8.8% of 350,000 active; G9a H3K9 monomethylation, AlphaScreen, 2 h; Potency, µM (series often up to 102 µM), for inactives: top-dose activity, negative = inhibition, usual class: inhibitors; further: potency means the concentration at half of the fitted maximal effect; nearly all actives have a fitted effect of over 75% in size
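G9a (20 nM) preincubated 15 min RT with compounds, then 500 nM biotinylated H3K9 peptide and 20 uM SAM added; 2 h RT reaction. Monomethyl-H3K9 product detected by AlphaScreen with anti-H3K9me1 antibody, streptavidin donor and anti-rabbit IgG acceptor beads.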
CCT modulator: High-Throughput Screening for Modulators of Cytosolic Chaperonin Activity; purified chaperonin ATPase assay, HTRF ADP detection, 30 min; activity change, % (test concentration not listed), hits read low; 0.3% of 360,000 active; AID 651819, 2012; in the data active means activity change below about -30%
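First, chaperonin was dispensed at 40 nM or 20 nM final depending on batch activity. Next, compounds were pinned at 76 uM and ATP added at 10 uM. After 30 min at 37 °C, ADP detection reagents ran 30 min at ambient temperature.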
Mm-Cpn inhibitor: Inhibitors of TCP-1 ring complex (TRiC) of Methanococcus maripaludis (MmCpn): qHTS | Chaperonin Mm-Cpn (Methanococcus maripaludis) | purified Mm-Cpn ATPase, ADP Transcreener TR-FRET | Potency, µM (highest dose often 76.9 µM), for the others: at the highest dose activity, negative = inhibition, usual class: inhibitors | 0.031% of 330,000 active; further: potency means the concentration at half of the fitted maximal effect; nearly all actives have a fitted effect of over 80% in size
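Compound-treated chaperonin, 25 nM final, turns over 10 uM ATP at 37°C for 30 min following a 10 min preincubation; ADP generated competes with ADP-d2 for Eu-cryptate antibody, lowering FRET.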
Numbers without * were called inactive; u = inconclusive; x = no result shown; ! = a repeat was not active; [ ] = another dose, or the depositor's remark. An excerpt weighted towards active compounds, which were near 10% of everything screened. Unless noted, the call rests on the fitted dose curve; in most records, active means well fitted curve in the direction sought with a large enough effect; inconclusive means small, poorly fitted or top-dose-only effect, or another doubt; inactive means no such curve, though single readings can be large; an effect the other way counts as inactive or inconclusive. Unless noted, on the % scale 0 is the no-effect control and ±100 the full control effect.

SMILES	Sfp PPTase inh	PLK1 PBD inh	VDR inhibitor	G9a inh	CCT modulator	Mm-Cpn inhibitor
Cc1cccc(NC(=O)Cn2cc(S(=O)(=O)c3ccc(F)cc3)c(=O)c3cc4c(cc32)OCO4)c1	x	x	-18%	-34%[59 µM]	x	x
c1ccc2[nH]c(CN3CCOCC3)nc2c1	10%	-12%	15%	14%[59 µM]	2	0%
Cc1ccc(-n2nc(C)c3c2OC(N)=C(C#N)C3c2ccco2)cc1 (configuration not stated)	-16%	u	-18%	u	-1	0%
C=CCn1c(-c2sc3nc(C)cc(C)c3c2N)n[nH]c1=S	8%	-22%	36%	7.9µM*	-1	-4%
Cc1c(CNCCCc2ccccc2)c(C(=O)O)c(C)n1Cc1cccc(Cl)c1	x	x	2%	-28%[59 µM]	x	x
CCC1CN(C(=O)N2CCC(C(=O)NCCc3ccc(Cl)cc3)CC2)c2ccccc2O1 (configuration not stated)	x	x	9%	-6%[59 µM]	x	x
COc1ccccc1NS(=O)(=O)c1cc(NC(=O)C(C)NC(N)=O)ccc1N1CCCC1 (configuration not stated)	x	13µM*	u	u	-1	0%
COc1ccc(-c2nc(=S)[nH][nH]2)cc1OC	56µM*	-9%	-20%	0.56µM*	-1	-3%
CN(C)CCNc1ccc2ncn3c4ccc(O)cc4c(=O)c1c23	x	12µM*	10%	x	1	x
CCOc1ccc(NC(=O)CC2C(=O)N(c3ccc(C)cc3)C(=O)N2C2CCCCC2)cc1 (configuration not stated)	x	x	-6%	-22%[59 µM]	x	x
Cc1cc(Cl)c(OCCCNC2CCCC2)c(Br)c1	0%	0%	8%	10µM*	-1	0%
O=P(O)(c1ccccc1)c1ccccc1O	8%	-8%	-19%	10%[59 µM]	-1	-1%
Cc1ccc(NC(=S)N2CCn3cccc3C2c2cccnc2)cc1 (configuration not stated)	4%	-3%	-29%	45µM*	-1	0%
COCCn1cc(C(=O)NCc2cccs2)c2c3ccccc3n(C)c2c1=O	-13%	-13%	3%	50µM*	-1	3%
CC1=NN(c2ccc(C(=O)O)cc2)C(=O)/C1=C/c1ccc(-c2ccccc2F)o1	-21%	x	x	7.9µM*	x	-2%
Brc1cccc(-c2nn(-c3ccccc3)c3c2cnc2cc4c(cc23)OCO4)c1	x	x	-10%	-6%[59 µM]	x	x
CC(=O)CSc1ncnc2sc3c(c12)CCC(C)C3 (configuration not stated)	-21%	24µM*	-2%	40µM*	-1	0%
O=C(O)c1ccc(NC2=C(Cl)C(=O)c3ccccc3C2=O)cc1	22µM*	5.3µM*	u	u	-2	u
CCCCOc1ccc(C2C(C(=O)c3cccs3)=C(O)C(=O)N2CCN2CCOCC2)cc1 (configuration not stated)	-1%	-11%	-10%	x	-2	-5%
NC(=S)N/N=C1\CC(n2nnn(-c3cccc(Cl)c3)c2=S)C2COC1O2 (configuration not stated)	-13%	-22%	7%	40µM*	-3	-17%
N[C@H](CCC(=O)N[C@H](CSN=O)C(=O)NCC(=O)O)C(=O)O	32µM*	x	x	x	x	x
CCOC(=O)c1ccc(CC(=O)c2ccc(O)cc2O)o1	1%	-1%	8%	22µM*	-1	1%
Cc1cc(-c2ccccc2)n2nc(-c3cccc(Br)c3)cc2n1	x	x	6%	126%[59 µM]	x	x
Fc1ccc(CNc2ncnc3nc[nH]c23)cc1	x	x	4%	x	x	x
O=C1CCCc2cc(S(=O)(=O)N3CCCC(C(=O)NCc4ccc(Cl)cc4)C3)ccc2N1 (configuration not stated)	x	x	14%	-4%[59 µM]	x	x
S=c1[nH]c2cnccc2n1Cc1ccccc1	u	u	-4%	7.1µM*	2	-6%
